# Results as given in PubChem BioAssay (NCATS).
# A number with no mark means an inactive call. Results filed as inconclusive are left out. The source made the active and inactive calls. Unless noted, calls follow the shape of the dose curve; as a rule, active = well fitted curve in either direction with a large enough effect (not every such curve was filed as active); inconclusive = small, poorly fitted or top-dose-only effect, or another doubt; inactive = flat fitted curve, though single readings scatter.
# Columns and labels:
# [1] = target: Lysosomal acid glucosylceramidase (Homo sapiens) (UniProt P04062); assay: Glucocerebrosidase-p2 (AID 348; in the data active = potency below about 10 µM; also: potency is read from the fitted curve at half-maximal effect); details: purified GBA, blue fluorogenic substrate, 40 min
# Sequence of Lysosomal acid glucosylceramidase (Homo sapiens) (P04062 whole entry, looked up): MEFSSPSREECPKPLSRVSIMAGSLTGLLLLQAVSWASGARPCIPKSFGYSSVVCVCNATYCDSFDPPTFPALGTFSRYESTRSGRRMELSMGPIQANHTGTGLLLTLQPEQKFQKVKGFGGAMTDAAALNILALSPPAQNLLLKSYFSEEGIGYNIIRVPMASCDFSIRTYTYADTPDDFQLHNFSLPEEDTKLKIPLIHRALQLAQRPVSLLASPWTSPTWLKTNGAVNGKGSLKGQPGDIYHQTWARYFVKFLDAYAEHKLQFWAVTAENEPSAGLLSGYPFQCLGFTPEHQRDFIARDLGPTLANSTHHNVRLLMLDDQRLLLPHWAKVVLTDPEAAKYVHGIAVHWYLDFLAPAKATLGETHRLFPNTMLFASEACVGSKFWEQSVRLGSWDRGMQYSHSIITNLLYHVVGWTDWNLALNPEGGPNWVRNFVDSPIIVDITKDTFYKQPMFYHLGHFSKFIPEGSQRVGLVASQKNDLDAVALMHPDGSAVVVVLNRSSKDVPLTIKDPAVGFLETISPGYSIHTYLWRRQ
# Outline: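 Normal human glucocerebrosidase (0.2 nM) with blue fluorogenic substrate (80 uM final) in citrate/phosphate pH 5.9 with 10mM sodium taurocholate, 0.01% tween-20; 40 min RT, NaOH/glycine stop; fluorescence Ex 365/Em 440; AC50 from a titration from 0.6 nM upwards.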
# [2] = AP1 Signaling Pathway (AID 357); details: ME-180 AP-1-bla reporter, EGF-induced, beta-lactamase ratio, 5 h; at 7.69 µM (top of the series) unless noted;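 also: ME-180 reporter cells stimulated with EGF at its EC50 level; % is scaled to controls: 0 for no effect and ±100 for the full control effect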
# Outline: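 Beta-lactamase reporter under AP-1 response element, ME-180 background. Stimulus: EC50 EGF. Compound exposure 5 h, 37 °C. Detection: CCF4, 2.5 h RT, 460/530 nm. Values: AC50 from titration.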
# [3] = target: Cytochrome P450 1A2 (Homo sapiens) (UniProt P05177); assay: p450-cyp1a2 (AID 410; calls by dose curve; also: potency is read from the fitted curve at half-maximal effect;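 as to activity change, negative = inhibition: -100% = full effect of reference inhibitor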); details: recombinant CYP1A2, luciferin-ME demethylation, luminescence; series mostly up to 11.4 µM
# Sequence of Cytochrome P450 1A2 (Homo sapiens) (P05177 whole entry, looked up): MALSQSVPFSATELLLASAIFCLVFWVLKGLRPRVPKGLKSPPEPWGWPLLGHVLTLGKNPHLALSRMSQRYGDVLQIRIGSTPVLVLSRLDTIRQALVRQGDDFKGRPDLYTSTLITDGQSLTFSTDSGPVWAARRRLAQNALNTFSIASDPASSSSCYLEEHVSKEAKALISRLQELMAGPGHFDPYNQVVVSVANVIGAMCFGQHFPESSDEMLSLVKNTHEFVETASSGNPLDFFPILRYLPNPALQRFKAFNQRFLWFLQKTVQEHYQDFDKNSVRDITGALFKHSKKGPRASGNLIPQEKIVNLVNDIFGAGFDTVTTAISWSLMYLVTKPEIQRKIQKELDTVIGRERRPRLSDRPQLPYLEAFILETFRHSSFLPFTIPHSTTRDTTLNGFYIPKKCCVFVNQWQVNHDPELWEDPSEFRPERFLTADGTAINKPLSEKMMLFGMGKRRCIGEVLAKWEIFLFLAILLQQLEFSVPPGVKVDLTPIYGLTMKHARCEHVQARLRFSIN
# Outline: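 Luminescent demethylation readout: Luciferin-ME (100uM, equal to Km) turned over by 20nM CYP1A2 for 60 min at room temperature after NADPH regeneration addition, following 10 min compound preincubation. Normalization used 57 uM furafylline as full inhibition.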
# [4] = NFAT Signaling Pathway (AID 444); details: Jurkat NFAT-bla M1, carbachol, beta-lactamase ratio, 5 h; at 7.69 µM (top of the series) unless noted;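 also: carbachol stimulus at about its EC50 of 1 µM final; % is scaled to controls: 0 for no effect and ±100 for the full control effect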
# Outline: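 Jurkat cells with NFAT-driven β-lactamase reporter and co-expressed M1 receptor, stimulated with carbachol (final 1 uM, ~EC50), compound titration, 5 h at 37 °C. CCF4 loaded 1 h at RT; 460/530 nm ratio gave %activity and AC50.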
# [5] = Stat Signaling Pathway (AID 446); details: ME-180 (cervical carcinoma) SIE beta-lactamase reporter, IL-6 stimulated, 5 h; at 7.69 µM (top of the series) unless noted;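 also: ME-180 cervical cancer cells given 40 pM IL-6 alongside compound; SIE-controlled beta-lactamase reporter measured as 460/530 nm FRET emission ratio; % is scaled to controls: 0 for no effect and ±100 for the full control effect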
# Outline: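 Overnight-plated ME-180 cells bearing a STAT Inducible Element beta-lactamase reporter; 5 h co-exposure to compound and 40 pM IL-6; values normalized to 300 pM IL-6 and 125 nM JAK inhibitor controls.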
# [6] = target: Glucocorticoid receptor (Homo sapiens) (UniProt P04150); assay: GR-GFP Redistribution (AID 450;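 active = compounds whose dose series gives a full or clear partial fitted curve of increased nuclear translocation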; also: potency is read from the fitted curve at half-maximal effect); details: U2OS GR-GFP nuclear translocation, laser cytometry, 2 h
# Sequence of Glucocorticoid receptor (Homo sapiens) (P04150 whole entry, looked up, the tested form may be a part): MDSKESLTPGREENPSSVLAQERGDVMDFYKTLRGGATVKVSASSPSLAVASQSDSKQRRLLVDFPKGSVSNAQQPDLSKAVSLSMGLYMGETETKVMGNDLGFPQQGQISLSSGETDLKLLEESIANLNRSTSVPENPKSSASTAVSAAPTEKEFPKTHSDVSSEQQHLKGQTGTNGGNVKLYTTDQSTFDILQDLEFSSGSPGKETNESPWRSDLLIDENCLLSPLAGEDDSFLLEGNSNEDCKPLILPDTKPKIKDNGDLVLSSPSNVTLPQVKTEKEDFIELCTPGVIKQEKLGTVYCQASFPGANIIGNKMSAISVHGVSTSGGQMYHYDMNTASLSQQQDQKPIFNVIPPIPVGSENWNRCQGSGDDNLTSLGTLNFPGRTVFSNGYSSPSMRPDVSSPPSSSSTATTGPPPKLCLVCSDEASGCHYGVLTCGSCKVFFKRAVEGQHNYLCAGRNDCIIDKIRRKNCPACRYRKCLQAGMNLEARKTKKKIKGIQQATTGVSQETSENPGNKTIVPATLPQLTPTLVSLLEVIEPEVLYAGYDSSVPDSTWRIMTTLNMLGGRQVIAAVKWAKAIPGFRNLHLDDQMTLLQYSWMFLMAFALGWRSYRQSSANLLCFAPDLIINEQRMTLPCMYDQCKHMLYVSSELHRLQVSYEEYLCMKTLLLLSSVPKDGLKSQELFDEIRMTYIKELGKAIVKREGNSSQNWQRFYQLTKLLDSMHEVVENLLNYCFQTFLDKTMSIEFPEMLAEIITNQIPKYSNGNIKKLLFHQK
# [7] = target: Glucocorticoid receptor (Homo sapiens) (UniProt P04150); assay: GR-EFC Redistribution (AID 451; calls by dose curve; also: potency is read from the fitted curve at half-maximal effect); details: CHO-K1 GR-EFC translocation, beta-gal luminescence, 2 h
# Outline: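 CHO-K1 cells expressing nuclear EA and GR-ED fragments of b-gal; compounds titrated up to 46 uM final, 2 h at 37 C. GR nuclear translocation read as complemented b-gal luminescence after 1 h RT detection.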
# [8] = target: Mitogen-activated protein kinase 10 (Mus musculus) (UniProt Q61831); assay: JNK3 AlphaScreen Assay (AID 530); details: JNK3 lysate, c-Jun phosphorylation; series mostly up to 11.4 µM;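 also: kinase came from lysate of stimulated human HepG2 cells; signal reports phosphorylation of biotinylated GST-cJun 1-79 at Ser73 with 10 µM ATP; % is scaled to controls: 0 for no effect and ±100 for the full control effect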
# Outline: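 Activity was read by AlphaScreen after JNK3-containing HepG2 lysate (cytokine pre-activated) phosphorylated biotinylated GST-cJun with 10 uM ATP at room temperature. Phospho-Ser73 cJun antibody with Protein-A acceptor beads provided detection.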
# [9] = target: 3',5'-cyclic-AMP phosphodiesterase 4B (Homo sapiens) (UniProt Q07343); assay: qHTS Assay for Inhibitors of PDE-IV (AID 607; active = well fitted activation curve with a large enough effect in the main read-out, with a control signal flat, not every such curve was filed as active; also: % of control where 0% means no effect); details: HEK293 ACTOne CNG channel cells, membrane potential fluorescence; series mostly up to 22.9 µM
# Sequence of 3',5'-cyclic-AMP phosphodiesterase 4B (Homo sapiens) (Q07343 whole entry, looked up): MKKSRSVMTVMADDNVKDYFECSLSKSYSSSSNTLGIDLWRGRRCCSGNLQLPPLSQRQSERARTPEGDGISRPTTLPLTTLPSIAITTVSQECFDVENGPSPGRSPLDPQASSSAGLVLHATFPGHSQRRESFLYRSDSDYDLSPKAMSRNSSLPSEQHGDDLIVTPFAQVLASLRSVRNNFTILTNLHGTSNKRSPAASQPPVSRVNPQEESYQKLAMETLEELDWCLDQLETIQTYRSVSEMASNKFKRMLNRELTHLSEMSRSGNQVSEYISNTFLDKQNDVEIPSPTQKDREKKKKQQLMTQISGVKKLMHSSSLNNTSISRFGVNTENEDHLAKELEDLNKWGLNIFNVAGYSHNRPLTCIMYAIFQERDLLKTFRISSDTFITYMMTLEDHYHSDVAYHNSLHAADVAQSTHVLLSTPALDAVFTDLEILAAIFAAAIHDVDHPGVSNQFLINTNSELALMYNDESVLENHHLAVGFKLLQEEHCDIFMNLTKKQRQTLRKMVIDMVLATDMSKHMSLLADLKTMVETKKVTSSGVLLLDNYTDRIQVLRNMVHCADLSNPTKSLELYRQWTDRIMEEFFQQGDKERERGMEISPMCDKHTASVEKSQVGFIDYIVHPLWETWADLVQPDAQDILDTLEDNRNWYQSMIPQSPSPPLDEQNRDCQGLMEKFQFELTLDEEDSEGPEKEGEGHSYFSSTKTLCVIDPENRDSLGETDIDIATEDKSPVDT
# Outline: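 Live HEK293 cells with a modified cyclic nucleotide-gated (CNG) channel report intracellular cAMP via membrane-potential dye fluorescence (ex 535/em 590 nm). Endogenous PDE-IV was targeted. Compounds were tested at up to 22.9 uM final; RO 20-1724 100 uM served as control.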
Structure (SMILES),Potency [1] [µM],"activity change, negative = inhibition [2] [%]",Potency [3],"activity change, negative = inhibition [4] [%]","activity, negative = inhibition [5] [%]",Potency [6] [µM],Potency [7] [µM],Potency [8],Potency [9],"activity change, negative = inhibition [3]"
NC(=O)NC(=O)[C@H]1CCCC[C@@H]1C(=O)O,> 11.4,7.05,inactive,-5.46,17.8,> 46,> 9.22,inactive,inactive,
O=C(O)[C@@H]1CCCN1Cc1c[nH]c2ccccc12,> 11.4,6.54,inactive,6.95,3.95,> 46,> 9.22,inactive,inactive,
Cc1ccccc1S(=O)(=O)O[C@@H]1NS(=O)(=O)c2ccccc21,> 11.4,6.97,,10.8,0.825,> 46,> 9.22,inactive,inactive,13.5% [at 2.29 µM]
OCCn1cnc2c(SCc3ccccc3)ncnc21,> 11.4,-4.68,3.16 µM (active),1.04,-1.73,> 46,> 9.22,inactive,inactive,
Cc1n[nH]c2ccccc2c1=O,> 11.4,-6.55,0.398 µM (active),-1.3,10.2,> 46,> 9.22,inactive,inactive,
CC[C@@H](CS(=O)(=O)O)[N+](=O)[O-],> 11.4,7.92,inactive,19.9,10.6,> 46,> 9.22,inactive,inactive,
O=C(O)[C@H]1CC=CC[C@@H]1C(=O)Nc1cccc(O)c1,> 11.4,-4.95,inactive,9.88,1.44,> 46,> 9.22,inactive,inactive,
Nc1cc(S(=O)(=O)O)cc2ccc(S(=O)(=O)O)cc12,> 11.4,1.79,,2.43,-1.78,> 46,> 9.22,inactive,inactive,-18.1% [at 2.29 µM]
O=C(O)Cc1cc(Cl)ccc1O,> 11.4,-8.98,inactive,-0.2,20.2,> 46,> 9.22,inactive,inactive,
CC(CCN)(CCN)[N+](=O)[O-],> 11.4,10.4,inactive,9.23,5.23,> 46,> 9.22,inactive,inactive,
O=C(O)c1cc2c(cc1S(=O)(=O)O)[C@H]1[C@@H]([C@H]3[C@H]2[C@@]2(Cl)C(Cl)=C(Cl)[C@]3(Cl)C2(Cl)Cl)[C@]2(Cl)C(Cl)=C(Cl)[C@@]1(Cl)C2(Cl)Cl,> 11.4,5.22,inactive,0.12,-4.58,> 46,> 9.22,inactive,inactive,
S=c1nc[nH]c2c1ncn2Cc1ccco1,> 11.4,8.99,inactive,-0.242,5.55,> 46,> 9.22,inactive,inactive,
CC1(C)O[C@@H]2O[C@H]([C@@H]3COC(C)(C)O3)[C@H](N)[C@H]2O1,> 11.4,5.74,,10.1,5.21,> 46,> 9.22,inactive,inactive,8.7% [at 2.29 µM]
CCOC(=O)[C@@H](O)Cc1cnc2ccccc2n1,> 11.4,5.54,3.16 µM (active),-6.57,-5.21,> 46,> 9.22,inactive,inactive,
O=C(O)CCCSc1nc2ccccc2s1,> 11.4,1.43,inactive,-19.5,4.62,> 46,> 9.22,inactive,inactive,
